# D1 PAM = enhances dopamine response at the human D1 receptor | AID 504651 | HEK293 TREx D1 cells, calcium flux, dopamine EC20 potentiation | P21728 | 0.036% of 360,000 active | potentiation, % at 10 µM; in the data active means potentiation above about 30%; further: 0% is about no effect
# Target sequence (P21728 whole entry, looked up): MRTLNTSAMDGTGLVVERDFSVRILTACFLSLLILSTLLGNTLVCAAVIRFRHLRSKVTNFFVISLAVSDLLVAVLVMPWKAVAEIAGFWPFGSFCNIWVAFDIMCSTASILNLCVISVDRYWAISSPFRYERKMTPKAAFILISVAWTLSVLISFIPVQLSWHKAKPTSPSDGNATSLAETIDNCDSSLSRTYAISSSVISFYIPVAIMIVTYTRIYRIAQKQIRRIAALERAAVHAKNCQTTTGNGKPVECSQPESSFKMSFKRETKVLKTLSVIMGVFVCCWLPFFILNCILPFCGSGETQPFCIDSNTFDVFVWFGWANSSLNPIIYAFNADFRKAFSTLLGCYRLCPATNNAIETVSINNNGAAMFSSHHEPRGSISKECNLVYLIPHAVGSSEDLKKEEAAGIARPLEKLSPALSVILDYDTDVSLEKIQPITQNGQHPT
# TRHR enhancer = allosterically enhances the human TRH receptor; P34981; TRHR cells, fluo-8 calcium fluorescence, EC20 TRH enhancement; enhancement, % at 2 µM; 0.66% of 360,000 active; AID 493056; in the data active means enhancement above about 30%; further: 0% is about no effect
#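 Enhancer read-out: after compound pinning and an initial kinetic agonist-mode read, an EC20 of TRH (10 nM final) was injected and fluo-8 calcium signal (Ex 480/Em 530) followed at 1 s/cycle for 100 cycles in TRHR-expressing cells.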
# D1 antagonist = human D1 dopamine receptor antagonism | 3.2% of 360,000 active | activity change, negative = inhibition, % at 10 µM | AID 504652 | P21728 | HEK293 TREx D1 cells, calcium flux, dopamine EC80; active compounds read low; in the data active means activity change below about -30%; further: on the % scale 0 is the no-effect control and ±100 the full control effect
#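 Tetracycline-induced HEK293 Trex D1 cells, force-coupled to calcium, dye-loaded; compounds added and read 180 s, then EC80 dopamine added and calcium flux tracked kinetically another 180 s.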
# TRHR agonist = activates the human TRH receptor | P34981 | 0.18% of 360,000 active | TRHR cells, calcium flux fluo-8, FDSS agonist mode | activation, % at 2 µM; further: 0% is about no effect
#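 TRHR-expressing cells, plated overnight in medium with 10% serum, were loaded with fluo-8 calcium dye at room temperature. After a 10 s baseline, library compound was pin-added and calcium release was recorded kinetically (ex 480/em 530) as agonist response.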
# D1 agonist = agonists of human D1 dopamine receptor | P21728 | HEK293 T-REx D1 cells, calcium flux, agonist mode | activation, % at 2 µM | 1% of 360,000 active | AID 504660; further: 0% is about no effect
#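 Agonism was scored from calcium flux recorded over 180 s (1 read/s) after pintool compound addition, following a 10-cycle baseline. Cells were inducible force-coupled HEK293 TREx D1, plated overnight at 30 C and loaded with no-wash calcium dye.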
# Active calls of the source: *; . = not tested or not shown; ! = not active in a repeat. An excerpt weighted towards active compounds, which were near 4.7% of everything screened. Unless noted, no stated cut-off is given here; in the data, active means activation above about 30%; inactive means the rest.
SMILES,D1 PAM,TRHR enhancer,D1 antagonist,TRHR agonist,D1 agonist
COc1cccc(CNC(=O)c2ccc3nc(CCc4ccccc4)oc3c2)c1OC,-2,0,-32*,0,48*
CCn1c(C(Cc2ccccc2)NC(=O)COC)nc2ccccc21 (stereo not given),-8,-7,-30*,0,-3
CC(=O)c1ccc(N2CCN(C(=S)Nc3cccc(Cl)c3)CC2)cc1,0,-6,-37*,0,4
Nc1nonc1-n1nnc(C(=O)N/N=C/c2cccc(Cl)c2)c1CSc1ccc(Cl)cc1,-1,-13,-14,1,3
CN(C)CC(CCC(CN(C)C)C(O)(c1ccccc1)c1ccccc1)C(O)(c1ccccc1)c1ccccc1 (stereo not given),-7,-15,-41*,5,27
O=C(COc1ncnc2ccccc12)Nc1ccc(Cl)c(S(=O)(=O)N2CCOCC2)c1,-1,-2,-38*,-1,4
CC1=Nc2cc(C(=O)NC3CCCC3)ccc2Sc2ccc(C)cc21,-2,4,-18,-1,5
CS(=O)(=O)N1CCc2cc(C(=O)N3CCN(c4ccccc4)CC3)ccc21,-3,-6,-65*!,-1,-1
Cc1ccc(C(=O)N2CC=C(c3ccccc3)CC2)o1,-2,-3,-6,0,0
Cc1nn(C)cc1C=NCCOCc1ccccc1,-6,-4,-32*,0,1
CC(C)[C@H](NS(=O)(=O)c1ccc2c(c1)OCCO2)C(=O)OCC(=O)Nc1cccc(Cl)c1Cl,-5,13,-31*,0,4
Cc1oc2c(c1C(=O)c1ccccc1)C(=O)C(=O)c1ccccc1-2,4,-5,3,0,5
CN(Cc1ccco1)S(=O)(=O)c1nnc(NC(=O)c2ccccc2Cl)s1,2,-10,-2,0,0
Cc1nn(CC(=O)NCCCN2CCC(N3CCCCC3)CC2)c(=O)c2cc(-c3ccccc3)nn12,-4,14,6,0,0
Cc1ccc2nsnc2c1NS(=O)(=O)c1c(C)ccc2nsnc12,2,-6,0,-1,0
CN(CC(=O)NCc1ccccc1)Cc1ccc(Cl)cc1,-1,33*,3,-1,0
CC(c1ccccc1)N1C(=O)C2C3C=CC(C4CC34)C2C1=O (stereo not given),-2,-1,-10,0,2
Cc1c(C(=O)NCc2ccc(OC(C)C)cc2)sc2ncnc(N(C)C3CCCCC3)c12,-3,1,-10,0,6
O=C(CCc1ccccc1Cl)Nc1cccc(S(=O)(=O)N2CCCC2)c1,5,15,-32*,-1,7
Cc1cc(NC(=O)CSc2nc(-c3ccc(Cl)cc3)cs2)no1,-3,-1,-46*,0,2
COc1cccc(-c2ccc3c(N)c(C(=O)c4ccc(Br)cc4)sc3n2)c1,-1,-1,-4,16,81*
CC(=O)N1c2ccccc2C(=O)C1N1CCN(c2cccc(C(F)(F)F)c2)CC1 (stereo not given),-2,2,12,0,3
CCOc1cc(/C=N\NC(=O)c2ccc(NC(=O)C(C)(C)C)cc2)ccc1OC(=O)c1ccc(C)cc1,-3,1,14,0,1
CCCCNC(=O)c1onc(CSc2ccc(C)c(C)c2)c1C(=O)O,-1,3,-32*,0,1
CCOCCCNC(=O)c1cn(CC)c2ccc(S(=O)(=O)N3CCC(C)CC3)cc2c1=O,1,7,-34*,0,2
SMILES,D1 PAM,TRHR enhancer,D1 antagonist,TRHR agonist,D1 agonist
Cc1cc(C)c(NC(=O)Cn2c(=O)n(CCC(C)C)c(=O)c3cccnc32)c(C)c1,-3,14,1,1,2
CCc1ccc(/C=N/NC(=O)c2nnn(-c3nonc3N)c2C(C)C)cc1,22,41*,42,25,142*
CC(Oc1ccccc1F)C(=O)NNC(=O)CC(C)c1ccccc1 (stereo not given),-4,1,9,0,2
COc1cccc2cc(C(=O)NCCc3c(C)[nH]c4ccc(F)cc34)c(=O)oc12,-4,39*,-4,-1,0
Cc1ccc(-c2noc(CCC(=O)NCCN3CCN(Cc4ccccc4)CC3)n2)cc1,-7,-10,-20,0,13
O=S(=O)(NCc1ccco1)c1cccc(S(=O)(=O)N2CCCCC2)c1,5,32*,-4,0,2
COc1cccc(OCc2nc3ccccc3n2Cc2ccccc2C)c1,0,-9,-11,5,40*
COc1ccc(OC)c(NC(=O)Cn2cnc3sc(C)c(S(=O)(=O)N4CCN(c5ccccc5OC)CC4)c3c2=O)c1,0,4,-3,0,2
O=C(CSc1nccn1-c1ccc(F)cc1)Nc1ccc(OC(F)(F)F)cc1,-5,1,-76*,0,0
COc1ccccc1N(CC(O)COc1ccccc1C)S(=O)(=O)c1ccccc1 (stereo not given),3,2,-2,1,9
Cc1cccc(CCNC(=O)c2sc3nc4n(c(=O)c3c2C)CCCC4)c1,-1,-4,7,9,32*
O=C(/C=C/c1cccs1)N1CCc2ccccc21,-8,1,-36*,-1,1
COc1ccccc1OC(C)C(=O)Nc1cccc(-c2nc3ccccc3o2)c1 (stereo not given),-1,6,-8,-1,32*
O=C(CCCCn1c(=O)c2ccccc2n(Cc2ccccc2Cl)c1=O)NCCc1ccccc1,3,8,4,-1,-2
O=C(CSc1nnc2scc(-c3ccccc3)n12)N1CCN(Cc2ccccc2)CC1,-5,39*,12,0,0
CN(C)CCCOc1ccc2c(c1)Sc1ccccc1CC2=O,-6,6,-60*,-1,79*
COc1ccc(S(N)(=O)=O)cc1C(=O)NNC(=O)CN(C)S(=O)(=O)c1ccc(Cl)cc1,3,6,4,0,1
COc1cc(SC)ccc1C(=O)OCC(=O)NC(=O)NC(C)C,-7,-27,-66*,0,1
Cc1ccccc1CN1CCC(CNc2ncnc3onc(-c4ccc(F)cc4)c23)CC1,6,36*,19,-2,2
O=C(c1cccc(N2CCCC2=O)c1)N1CCN(c2cccc(Cl)c2)CC1,-7,-3,-57*,0,17
CC1(c2ccccc2)NC(=O)N(CC(=O)NNC(=O)c2ccccc2)C1=O (stereo not given),-3,2,-43*,0,4
O=C(Nc1cccnc1)c1ccc(F)cc1,-3,-2,-2,0,0
CC(C)(C)c1ccc(C(=O)N2CCN(c3ncccn3)CC2)cc1,-1,-8,7,0,5
Clc1ccccc1OCc1nnc(-c2ccccc2Br)o1,-2,-8,-4,0,3
CC(=O)N1CCC(N(CCN2CCOCC2)C(=S)Nc2ccc(C)cc2C)CC1,-5,2,-31*,1,3
